# Targets with a hit are over-represented here; the source holds about 8,800 in all. About 0.5% of all pairs of compound and target were hits. Values without a mark were called inactive.
# Columns and labels:
# Test in all cases: log2 fold change, soluble protein after heating vs DMSO (PISA); higher = thermal stabilisation; K562 lysate, 10 uM; active = over 0.2 and 3.5 SD of the protein, either way, in both replicates (recomputed)
# [1] = compound: CCCS(=O)(=O)Nc1ccc(F)c(C(=O)c2c[nH]c3ncc(-c4ccc(Cl)cc4)cc23)c1F [vemurafenib]
# In short: (§1)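 The values are log-two fold changes in thermal stability compared with solvent controls and come from duplicates. They were obtained by TMTpro 16plex LC-MS/MS, with channel sums equalised, on the supernatant after 21,000xg for 90 min. That supernatant came from crude K562 extract at 1 mg/mL protein treated with 10 μM compound for 30 min, heated for 3 min across 48°C-58°C, pooled and brought to 0.5% NP-40 at 4°C.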
# [2] = compound: CCCS(=O)(=O)Nc1ccc(F)c(C(=O)c2c[nH]c3ncc(Cl)cc23)c1F
# In short: as §1
# [3] = compound: CCN(CCCOc1ccc2c(Nc3cc(CC(=O)Nc4cccc(F)c4)[nH]n3)ncnc2c1)CCOP(=O)(O)O [barasertib]
# In short: as §1
# [4] = compound: CC[C@@H]1C(=O)N(C)c2cnc(Nc3ccc(C(=O)NC4CCN(C)CC4)cc3OC)nc2N1C1CCCC1
# In short: as §1
# [5] = compound: CC[C@@H]1C(=O)N(C)c2cnc(Nc3ccc(C(=O)N[C@H]4CC[C@H](N5CCN(CC6CC6)CC5)CC4)cc3OC)nc2N1C(C)C [volasertib]
# In short: as §1
# [6] = compound: CCn1c(C(=O)N(C2CC2)C2CC2)cc2c3c(ncn3C)c(Nc3cc(C)n(C)n3)nc21
# In short: as §1
# [7] = compound: CCn1cc(-c2ccnc3[nH]c(-c4cccc(CN(C)C)c4)cc23)c(-c2ccc(NC(=O)N(C)C)cc2)n1
# In short: as §1
# [8] = compound: CN1CCC(CNc2ccc3ncc(-c4cccc(OC(F)(F)F)c4)n3n2)CC1
# In short: as §1
# [9] = compound: CN1CCN(CCOc2cc(OC3CCOCC3)c3c(Nc4c(Cl)ccc5c4OCO5)ncnc3c2)CC1 [saracatinib]
# In short: as §1
# [10] = compound: CN1CCN(c2nc(C3=C(c4c[nH]c5ccccc45)C(=O)NC3=O)c3ccccc3n2)CC1 [sotrastaurin]
# In short: as §1
# Chain of UniProt P29373 (P29373 whole entry, looked up): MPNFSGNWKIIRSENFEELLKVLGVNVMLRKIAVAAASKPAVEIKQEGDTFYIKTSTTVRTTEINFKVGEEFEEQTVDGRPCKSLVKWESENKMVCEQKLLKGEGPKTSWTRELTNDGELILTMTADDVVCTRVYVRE
# Chain of UniProt O75911 (O75911 whole entry, looked up): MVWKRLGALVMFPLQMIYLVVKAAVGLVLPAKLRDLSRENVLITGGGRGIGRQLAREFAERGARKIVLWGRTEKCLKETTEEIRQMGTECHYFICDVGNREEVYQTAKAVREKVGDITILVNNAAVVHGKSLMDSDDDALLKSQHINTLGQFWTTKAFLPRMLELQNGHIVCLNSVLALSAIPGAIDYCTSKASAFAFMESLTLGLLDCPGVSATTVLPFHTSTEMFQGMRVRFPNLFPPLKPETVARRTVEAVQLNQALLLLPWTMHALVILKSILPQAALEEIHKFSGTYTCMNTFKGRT
# Chain of UniProt Q86Y56 (Q86Y56 whole entry, looked up): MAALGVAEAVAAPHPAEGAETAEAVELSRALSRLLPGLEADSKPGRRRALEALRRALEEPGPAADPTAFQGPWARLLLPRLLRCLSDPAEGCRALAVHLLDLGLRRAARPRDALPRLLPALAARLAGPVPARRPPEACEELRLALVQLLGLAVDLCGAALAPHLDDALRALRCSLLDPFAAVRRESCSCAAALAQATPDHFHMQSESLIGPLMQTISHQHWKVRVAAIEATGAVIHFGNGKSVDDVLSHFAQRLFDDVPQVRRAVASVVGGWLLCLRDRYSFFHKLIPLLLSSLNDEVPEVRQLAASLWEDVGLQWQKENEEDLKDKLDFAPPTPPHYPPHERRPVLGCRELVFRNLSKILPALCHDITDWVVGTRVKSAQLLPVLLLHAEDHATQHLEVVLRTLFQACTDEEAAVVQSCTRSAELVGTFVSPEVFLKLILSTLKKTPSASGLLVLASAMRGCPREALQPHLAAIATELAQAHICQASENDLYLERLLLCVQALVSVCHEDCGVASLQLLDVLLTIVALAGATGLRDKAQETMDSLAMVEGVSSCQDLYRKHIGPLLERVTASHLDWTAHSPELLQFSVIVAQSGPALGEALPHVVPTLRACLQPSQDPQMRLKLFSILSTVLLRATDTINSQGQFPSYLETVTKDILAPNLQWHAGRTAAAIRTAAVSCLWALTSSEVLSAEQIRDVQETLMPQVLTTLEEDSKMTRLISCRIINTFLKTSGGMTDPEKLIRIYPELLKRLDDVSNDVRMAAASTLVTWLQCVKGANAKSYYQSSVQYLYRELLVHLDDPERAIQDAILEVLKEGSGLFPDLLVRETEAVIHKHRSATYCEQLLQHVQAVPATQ
# Chain of UniProt P33240 (P33240 whole entry, looked up): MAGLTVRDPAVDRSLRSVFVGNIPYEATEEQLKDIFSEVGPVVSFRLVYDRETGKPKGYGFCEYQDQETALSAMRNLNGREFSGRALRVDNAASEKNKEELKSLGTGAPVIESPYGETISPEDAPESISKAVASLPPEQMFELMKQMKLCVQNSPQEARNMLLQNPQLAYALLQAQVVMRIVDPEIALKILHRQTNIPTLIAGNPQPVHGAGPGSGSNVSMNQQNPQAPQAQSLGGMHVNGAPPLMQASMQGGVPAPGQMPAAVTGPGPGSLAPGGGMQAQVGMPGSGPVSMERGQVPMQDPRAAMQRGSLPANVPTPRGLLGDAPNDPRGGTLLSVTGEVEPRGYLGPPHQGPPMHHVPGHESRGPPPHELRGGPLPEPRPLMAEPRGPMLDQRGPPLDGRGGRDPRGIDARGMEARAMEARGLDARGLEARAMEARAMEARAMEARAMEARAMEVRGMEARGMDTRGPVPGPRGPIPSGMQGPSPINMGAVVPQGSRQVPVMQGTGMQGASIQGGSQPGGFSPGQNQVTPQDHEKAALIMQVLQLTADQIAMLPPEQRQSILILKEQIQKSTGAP
# Chain of UniProt Q15398 (Q15398 whole entry, looked up): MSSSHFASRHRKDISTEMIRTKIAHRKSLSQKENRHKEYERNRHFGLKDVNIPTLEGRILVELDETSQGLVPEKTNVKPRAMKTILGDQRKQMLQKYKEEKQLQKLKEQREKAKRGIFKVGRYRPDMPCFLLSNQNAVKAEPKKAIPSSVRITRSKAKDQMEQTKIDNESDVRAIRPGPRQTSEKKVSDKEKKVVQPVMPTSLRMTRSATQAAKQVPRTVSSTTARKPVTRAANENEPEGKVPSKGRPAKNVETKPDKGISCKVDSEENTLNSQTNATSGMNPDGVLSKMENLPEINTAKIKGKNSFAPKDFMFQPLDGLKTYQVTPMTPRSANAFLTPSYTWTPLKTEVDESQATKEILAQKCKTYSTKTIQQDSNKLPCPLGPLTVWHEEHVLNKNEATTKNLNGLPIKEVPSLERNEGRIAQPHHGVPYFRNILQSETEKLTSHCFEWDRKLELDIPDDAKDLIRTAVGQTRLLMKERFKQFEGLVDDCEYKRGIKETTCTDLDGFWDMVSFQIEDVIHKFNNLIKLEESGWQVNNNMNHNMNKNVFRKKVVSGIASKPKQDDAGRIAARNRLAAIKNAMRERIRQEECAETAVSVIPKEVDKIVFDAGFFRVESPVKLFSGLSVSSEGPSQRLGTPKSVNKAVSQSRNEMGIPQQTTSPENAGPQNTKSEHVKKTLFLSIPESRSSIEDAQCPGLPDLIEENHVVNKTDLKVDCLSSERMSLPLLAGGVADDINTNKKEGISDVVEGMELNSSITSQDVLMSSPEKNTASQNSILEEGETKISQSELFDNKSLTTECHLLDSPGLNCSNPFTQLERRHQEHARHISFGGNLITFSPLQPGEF
# Chain of UniProt P49674 (P49674 whole entry, looked up): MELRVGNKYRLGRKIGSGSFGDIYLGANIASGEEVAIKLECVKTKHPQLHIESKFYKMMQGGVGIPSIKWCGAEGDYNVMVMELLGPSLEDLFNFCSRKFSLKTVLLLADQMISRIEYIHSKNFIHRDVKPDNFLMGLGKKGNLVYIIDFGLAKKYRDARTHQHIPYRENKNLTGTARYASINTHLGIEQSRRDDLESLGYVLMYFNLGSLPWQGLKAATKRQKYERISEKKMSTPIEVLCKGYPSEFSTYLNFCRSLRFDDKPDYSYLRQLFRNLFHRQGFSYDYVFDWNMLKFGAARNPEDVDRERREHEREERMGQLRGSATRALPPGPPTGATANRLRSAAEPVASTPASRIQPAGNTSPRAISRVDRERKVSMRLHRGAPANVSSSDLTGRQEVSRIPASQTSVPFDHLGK
# Chain of UniProt Q13616 (Q13616 whole entry, looked up): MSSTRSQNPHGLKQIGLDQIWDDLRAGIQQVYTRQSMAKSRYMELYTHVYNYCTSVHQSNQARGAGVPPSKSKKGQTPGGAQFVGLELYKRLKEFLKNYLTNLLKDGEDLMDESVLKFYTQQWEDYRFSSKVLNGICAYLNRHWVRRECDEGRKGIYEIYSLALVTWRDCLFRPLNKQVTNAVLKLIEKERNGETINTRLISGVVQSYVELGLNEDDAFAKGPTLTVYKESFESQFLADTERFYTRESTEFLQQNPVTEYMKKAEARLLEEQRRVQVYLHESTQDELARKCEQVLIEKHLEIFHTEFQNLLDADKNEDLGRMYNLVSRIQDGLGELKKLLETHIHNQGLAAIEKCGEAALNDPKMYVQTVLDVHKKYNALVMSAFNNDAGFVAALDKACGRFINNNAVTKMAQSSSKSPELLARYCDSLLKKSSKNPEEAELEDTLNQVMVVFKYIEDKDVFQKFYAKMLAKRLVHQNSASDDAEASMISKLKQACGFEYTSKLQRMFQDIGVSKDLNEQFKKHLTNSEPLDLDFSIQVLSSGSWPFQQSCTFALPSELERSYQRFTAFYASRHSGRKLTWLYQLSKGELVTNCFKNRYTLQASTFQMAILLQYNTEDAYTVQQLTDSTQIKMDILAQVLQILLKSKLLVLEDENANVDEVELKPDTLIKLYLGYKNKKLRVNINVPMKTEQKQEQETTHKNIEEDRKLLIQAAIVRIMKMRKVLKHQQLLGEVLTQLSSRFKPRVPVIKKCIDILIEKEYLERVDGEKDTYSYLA
# Chain of UniProt Q8NI60 (Q8NI60 whole entry, looked up): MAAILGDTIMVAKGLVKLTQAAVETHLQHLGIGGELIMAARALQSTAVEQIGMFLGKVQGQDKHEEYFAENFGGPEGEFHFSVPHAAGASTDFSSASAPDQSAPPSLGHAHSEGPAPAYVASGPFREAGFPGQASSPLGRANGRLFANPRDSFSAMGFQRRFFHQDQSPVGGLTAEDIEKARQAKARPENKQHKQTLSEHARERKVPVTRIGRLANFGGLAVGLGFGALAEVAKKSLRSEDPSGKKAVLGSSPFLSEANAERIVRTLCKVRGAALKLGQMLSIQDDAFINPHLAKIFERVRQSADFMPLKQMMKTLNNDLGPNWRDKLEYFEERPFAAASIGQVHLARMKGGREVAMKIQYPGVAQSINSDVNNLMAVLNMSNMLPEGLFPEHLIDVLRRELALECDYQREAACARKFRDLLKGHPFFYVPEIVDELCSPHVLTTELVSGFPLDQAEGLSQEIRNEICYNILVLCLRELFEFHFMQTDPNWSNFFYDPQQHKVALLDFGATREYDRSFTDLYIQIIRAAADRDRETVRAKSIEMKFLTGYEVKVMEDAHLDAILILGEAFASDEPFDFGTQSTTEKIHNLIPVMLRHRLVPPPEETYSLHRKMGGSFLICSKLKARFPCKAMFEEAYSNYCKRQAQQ
# Chain of UniProt O75208 (O75208 whole entry, looked up): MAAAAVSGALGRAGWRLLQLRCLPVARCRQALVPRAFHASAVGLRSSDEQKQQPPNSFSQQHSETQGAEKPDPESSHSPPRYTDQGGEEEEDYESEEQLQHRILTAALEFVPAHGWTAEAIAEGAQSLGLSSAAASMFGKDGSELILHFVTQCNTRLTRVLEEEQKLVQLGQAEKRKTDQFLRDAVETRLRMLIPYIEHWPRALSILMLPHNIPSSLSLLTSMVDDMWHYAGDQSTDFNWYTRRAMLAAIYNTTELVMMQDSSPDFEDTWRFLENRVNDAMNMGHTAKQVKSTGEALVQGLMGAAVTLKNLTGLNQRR
# Chain of UniProt P24311 (P24311 whole entry, looked up): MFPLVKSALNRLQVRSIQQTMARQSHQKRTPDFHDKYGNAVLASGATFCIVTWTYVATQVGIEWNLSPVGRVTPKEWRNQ
Target,log2 fold change [1],log2 fold change [2],log2 fold change [3],log2 fold change [4],log2 fold change [5],log2 fold change [6],log2 fold change [7],log2 fold change [8],log2 fold change [9],log2 fold change [10]
COG7 (UniProt P83436),0.003,0.018,0.017,-0.054,-0.076,-0.003,-0.209,-0.019,0.05,0.039
CRABP2 (UniProt P29373),0.128,0.007,0.528,-0.139,0.026,-0.005,0.089,-0.003,0.092,0.001
COG4 (UniProt Q9H9E3),0.018,0.047,0.085,-0.048,-0.088,0.024,0.005,-0.125,0.055,0.05
DLGAP5 (UniProt Q15398),0.01,0.009,0.007,-0.018,-0.013,0,-0.024,0.019,0.013,-0.004
CIP2A (UniProt Q8TCG1),0.036,0.019,0.153,0.001,-0.086,0.037,-0.07,-0.075,0.009,0.014
DERA (UniProt Q9Y315),-0.013,-0.001,-0.064,0.077,0.025,-0.031,0.985 (active),-0.115,0,-0.03
CLPB isoform 2 (UniProt Q9H078),0.011,0.023,0.026,0.007,-0.042,0.044,0.078,-0.045,0.004,-0.012
CSNK2A2 (UniProt P19784),-0.219,-0.005,-0.044,-0.031,-0.082,0.011,-0.092,0.418,0,0.023
CYP24A1 (UniProt Q07973),0.065,-0.01,-0.055,0.166,0.006,-0.212,-0.499 (active),0.268,0.056,0
CNOT2 (UniProt Q9NZN8),0.037,-0.026,0.065,0.029,-0.048,0.039,0.17,-0.059,-0.013,0.002
DNAAF5 (UniProt Q86Y56),-0.006,-0.007,0.03,-0.062,-0.06,0.047,-0.035,-0.049,0.04,0.044
CTPS2 (UniProt Q9NRF8),0.002,0.01,0.015,-0.028,-0.009,0.011,-0.041,0.058,0.012,-0.044
DDA1 (UniProt Q9BW61),-0.02,0.038,-0.004,0.003,0,0.046,0,-0.023,0.019,-0.025
COQ8A (UniProt Q8NI60),0.036,-0.009,0.134,0.026,-0.026,-0.029,-0.214,0.573 (active),0.697 (active),0.016
COPZ1 isoform 4 (UniProt P61923),-0.054,-0.004,0.111,0.022,0.019,0.004,-0.015,-0.187,0.018,0.01
DHRS3 (UniProt O75911),0.082,0.012,-0.01,-0.03,0.033,-0.041,-0.061,0.034,0.029,0.013
DCTN1 (UniProt Q14203),-0.025,0.008,0.021,-0.021,-0.048,0.002,0.034,-0.034,0.029,-0.003

Target,log2 fold change [1],log2 fold change [2],log2 fold change [3],log2 fold change [4],log2 fold change [5],log2 fold change [6],log2 fold change [7],log2 fold change [8],log2 fold change [9],log2 fold change [10]
DENND1B (UniProt Q6P3S1),0.128,-0.036,0.01,–,-0.05,-0.134,0.022,-0.024,-0.018,0.04
COX7B (UniProt P24311),0.014,-0.047,–,-0.01,0.004,-0.051,0.047,-0.013,-0.062,-0.028
CKM (UniProt P06732),0.072,-0.018,-0.018,0.086,-0.084,-0.039,-0.574 (active),0.17,-0.014,0.086
CSTF2 (UniProt P33240),0.011,-0.015,0.27 (active),0.062,-0.012,-0.037,-0.053,0.042,0.007,0.038
CSNK1E (UniProt P49674),-0.013,-0.038,0.029,0.135,-0.01,0.11,-0.013,0.237,0.069,0.061
DLD (UniProt P09622),0.007,0.003,-0.032,0.032,0.057,-0.018,-0.071,0.04,0.009,-0.015
CUEDC2 (UniProt Q9H467),0.06,0.001,0.026,0.038,0.027,-0.084,0.694 (active),-0.07,0.002,0
CYP51A1 (UniProt Q16850),-0.014,-0.007,-0.011,0.053,0.01,-0.02,-0.103,-0.066,-0.043,0.001
DPY19L3 (UniProt Q6ZPD9),0.258,0.05,0.071,0.043,-0.007,–,–,–,–,0.051
CLASP2 (UniProt O75122),0.241,0.072,-0.015,0.021,-0.052,-0.098,-0.077,0.073,–,0.18
DNAH5 (UniProt Q8TE73),0.007,0.074,0.006,–,0.02,-0.035,-0.481 (active),0.122,0.007,–
DCP1A (UniProt Q9NPI6),0.023,0.017,-0.066,0.077,-0.055,0.029,-0.082,0.059,-0.006,-0.053
DES (UniProt P17661),0.084,0.008,-0.001,0.045,0.058,-0.026,-0.434 (active),0.149,0.106,-0.012
COQ9 (UniProt O75208),-0.023,0.126,0.275 (active),0,-0.012,0.002,0.015,-0.066,-0.001,-0.101
CUL1 (UniProt Q13616),-0.008,0.001,-0.011,0.034,0.029,0.004,-0.013,0.029,-0.023,-0.029
CHEK1 (UniProt O14757),-0.02,0.006,0.015,-0.031,-0.012,-0.012,-0.008,-0.045,-0.004,-0.014
